# According to the supplement of paper PMC6555819:
# Experiments:
# Assay in all cases: PBM binding z-score (relative to random genomic background probes); higher = stronger binding; sequences stand for … in GC…GCGATTGACAGCGTAGAATGAAGG
# [1] = tested on: FXR:RXRa (NR concentration 270 nM, RXRa partner concentration 90 nM)
# Outline: (§1)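 For binding z-scores, the reference was random background probes on custom Agilent 4×180K protein-binding microarrays. These arrays were incubated 1 h with ligand-free nuclear receptor dimers in PBS pH 7.4, 2% milk, 0.02% Triton X-100, 1 mM DTT, 0.2 mg/mL BSA and 0.4 mg/ml salmon testes DNA. Fluorescence was scanned after antibody detection of each partner (one per run) and regression-normalized.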
# [2] = tested on: LXRa:RXRa (NR concentration 270 nM, RXRa partner concentration 90 nM)
# Outline: as §1
# [3] = tested on: LXRa homodimer (NR concentration 270 nM)
# Outline: as §1
# [4] = tested on: LXRb:RXRa (NR concentration 270 nM, RXRa partner concentration 90 nM)
# Outline: as §1
# [5] = tested on: LXRb homodimer (NR concentration 270 nM)
# Outline: as §1
# [6] = tested on: PPARa:RXRa (NR concentration 270 nM, RXRa partner concentration 90 nM)
# Outline: as §1
# [7] = tested on: PPARg:RXRa (NR concentration 180 nM, RXRa partner concentration 90 nM)
# Outline: as §1
# [8] = tested on: PPARg:RXRa 270nM:90nM, anti-RXR (NR concentration 270 nM, RXRa partner concentration 90 nM)
# Outline: as §1
# [9] = tested on: PPARg:RXRa 30nM:10nM, anti-RXR (NR concentration 30 nM, RXRa partner concentration 10 nM)
# Outline: as §1
# [10] = tested on: PPARg:RXRa 90nM:30nM, anti-RXR (NR concentration 90 nM, RXRa partner concentration 30 nM)
# Outline: as §1
Sequence,PBM binding z-score [1],PBM binding z-score [2],PBM binding z-score [3],PBM binding z-score [4],PBM binding z-score [5],PBM binding z-score [6],PBM binding z-score [7],PBM binding z-score [8],PBM binding z-score [9],PBM binding z-score [10]
TCGAGTAGGTTACCAATGGGGTATTCAGCTTTCT,0.116,0.749,-0.345,0.847,-0.514,0.988,0.229,1.14,1.34,1.28
CTTGAAAGGTCGTGCTCAGGTGAGTATACCAAAC,5.86,4.22,0.0529,4.1,0.221,5.03,2.74,3.62,0.962,2.69
CGAACTAGGTCAAGGACAGTGTATCTCCGCACGC,3.62,2.36,0.431,1.57,-0.208,4.9,7.62,6.48,3.91,5.64
ATACCCAGGTGATCGTGAGGTCGTTGATACTAAC,1.37,1.07,0.85,1.07,-0.141,1.35,0.596,0.875,-0.0532,0.317
AGAACGAGGGCTATGAGTTGATAGCACGGGTGGC,-0.355,-0.47,-0.658,-0.828,-0.486,-0.335,0.792,0.00243,-0.297,0.151
CCTATTAGTTGACCATAAGGGCAACCGCAGCTCG,1.1,0.581,0.369,0.306,0.642,0.449,0.36,0.368,-0.191,0.0579
TCGAGTAGGTTAGGGGCATTCAGAATGGCGTCGA,0.42,0.257,-0.31,0.672,-0.239,1.39,0.676,1.98,1.13,1.76
ATATGTAGATTACATCCGGGTCATTCAGGCTATG,1.18,1.51,0.625,1.99,0.664,2.51,1.42,1.25,0.659,1
CTTAGCAGGCCAGGGTCACTCAAGCATTTCGCTT,2.22,1.69,-0.276,2.19,-0.331,3.33,0.864,1.93,-0.113,1.06
CCTACTGGGCCAAAGGTCGTTGATTCCAATGCTC,1.29,1.46,-0.124,1.91,-0.505,5.3,11.1,9.69,9.46,10.5
CAAACTGGGTCAAGAGGTCAAAGTCCGCTTCCCG,6.73,6.26,5.68,5.53,1.32,6.47,9.59,8.33,7.11,8.47
ACTAGTTGGTCAGCTTAGGTCACACACAATTCGG,1.75,1.6,1.42,1.82,0.877,1.97,1.07,1.05,0.166,0.931
CGAACGAGGGCATGAGTTGAGAGCAAATGCCGAT,0.636,0.355,-0.664,0.203,-1,1.65,1.42,1.4,0.0136,0.958
GCGACTGGGGCAGCAGCAGGTTACCATAACTTAA,-0.536,-0.657,-0.621,-0.287,-1.12,0.405,0.4,-0.0757,-0.451,-0.719
ATCTCTAGGTAAAAGTTCAGAGAATCCCGAGGAT,1.14,1.55,1.43,1.03,0.872,4.35,8.44,7.88,7.79,9.43
GGAACGAGGGCATTCGAGTTGATCGCATGGCGAT,1.56,1.88,-0.524,0.182,-1,1.17,0.585,0.552,-0.63,0.176
ATCGAAAGGTCGTGAGGAGAGTATACAGAAAGGC,5.47,4.45,0.57,3.32,1.13,4.93,3.66,4.22,1.53,2.94
ATATGTAGGTTAAGGGTCATTCTGGTTGGTTCGC,5.42,4.75,3.48,4.51,1.56,6.65,11.4,9.66,10.5,11.5
GCTTGTAGGTCAAGGTTAAGAAAGACTAAGCTAA,5.3,4.01,0.371,3.16,0.186,5.37,9.1,7.63,6.21,7.79
TCGAGTAGGTTACCAATGGGGCATTCACCTTTCT,0.403,1.81,-0.322,1.57,-0.26,1.55,0.512,1.43,1.26,1.47
CCGAGTAGGTTATGGGGCATTCGGGCAACGGTGA,0.24,0.637,0.00114,0.528,-0.313,2.4,3.36,4.85,2.16,4.57
GCAGACAGGTGAAACGCAGGTAACACAGGGTGGC,-0.0327,-0.0189,-0.439,-0.317,-1.1,0.885,0.859,0.128,-0.52,-0.381
CCTACTGCGCCAAAAAGGTCATTGATGCCGATAA,4.02,4.8,4.24,4.54,1.52,4.78,1.47,3.17,1.18,2.45
TAGCCTATGTCAGATCGGGCCAGTATACGCTATA,-0.25,-0.56,-0.38,-0.651,-0.818,-0.546,0.0766,-0.557,-0.477,-0.278
GCTCGGAGGTCAAGGTCAGAGCTTTGTCCGTAGA,7.3,5.97,1.81,4.82,1.33,5.76,6.41,6.35,2.69,5.23

Sequence,PBM binding z-score [1],PBM binding z-score [2],PBM binding z-score [3],PBM binding z-score [4],PBM binding z-score [5],PBM binding z-score [6],PBM binding z-score [7],PBM binding z-score [8],PBM binding z-score [9],PBM binding z-score [10]
CGTCCAAGGTCAAAGGTGAGTGAAGAGATGACGG,7.3,5.66,0.771,4.65,1.11,6.66,8.58,7.77,5.88,7.38
TCTAGTTGGTCACGGACGTCACACACGACGGGTA,0.24,0.203,-0.153,0.406,0.211,0.764,1.24,1.59,2.77,1.95
ACAGACAGGTGAATGAAGGTAACTCAGCTGGACG,0.255,-0.0154,-0.43,-0.273,-0.569,0.447,0.97,0.258,0.0803,0.0876
CCGACTGGGGGAAGGTTACCATAACGCACAGCCA,0.719,1.05,0.199,2.11,2.85,1.71,1.63,2.33,0.95,1.37
ATCGAAAGATCGTGAGGTGAGTATACAGAAAGGC,0.0329,-0.211,0.0924,-0.208,-0.374,0.327,0.669,-0.00875,0.225,0.106
AAAACAGGGTCACTAGGCCAGAGTAGGTACGAAT,6.63,4.02,-0.0117,4,0.509,6.07,8.29,7.23,4.36,6.34
CCTAGCAGTCCAATCTGGGTCACTCAAGGCTTGA,0.349,0.868,-0.0916,0.921,-0.342,2.91,1.73,2.01,-0.0165,1.64
GTACCAAGGTGACTAGGTCGTTGATGAGTAGGCG,0.348,0.174,-0.398,-0.125,-1.01,1.59,1.89,1.69,0.141,0.756
CTCTAAAGGTCGTGCTCAGGTGAGTATACCAAAC,5.37,4.54,0.529,3.65,0.548,5.2,3.27,4.11,0.925,2.64
TCCTGTAGATCAAAGGTTAAGAAAGCCGAAGCCT,1.59,2.18,-0.208,2.2,-0.193,4.17,7.57,7.55,8.09,8.13
TCCATTAGTTGAAGGGCAACCGACGAGTCCGTTT,1.27,1.35,0.397,1.23,0.255,1.18,0.134,2.23,3.64,3.02
TAGCGTAGGTCATGGGCCAGTATACCACGCGAAC,4.78,3.98,0.0742,2.68,-0.458,4.58,3.92,4.08,1.41,2.88
TCTAGCAGGCCAGAGGGTCACCCAAGAGGTACGG,1.31,1.35,-0.606,1.36,-0.868,2.83,1.73,2.84,1.92,2.71
TCATATAGGTAATATAGGTGAAAGTCGGCATCTA,0.703,1.07,0.157,0.856,0.102,2.92,3.31,3.65,4.1,3.94
AGAATGAGTTTATTAAGATCAGGGAATTGCGGTC,-0.0233,-0.176,0.0886,-0.353,0.198,-0.254,0.0616,-0.094,-0.0755,-0.195
TAGCCTAGGTAATGCGGGCCAGTATAGTGTCGGC,-1.49,-1.07,-0.66,-1.17,-1.38,-0.346,0.000474,-0.669,-0.676,-0.655
ACTTACGGGTCAACGAGGGTATAGCACGCGTATA,6.96,4.31,0.258,3.79,0.591,5.61,5.35,5.06,1.72,3.63
TCTGCTAGGTCAACAATGGTCAGCTAATCTGCTA,3.1,3.67,-0.0289,2.16,0.366,3.29,2.13,3,2.07,2.54
TCTGCTAGGTCAGTTGGTAAGCTAACGAGCTGCC,0.91,0.626,-1.01,0.157,0.503,0.96,0.118,1.28,1.04,1.18
GATACAGGGTCAGCTAGAAGCCAGAGTATGGAAA,4.4,2.38,-0.483,2.13,-0.479,4.45,3.76,3.04,1.33,1.83
CCGACTGGGGCAAAGTTACCATAACGCACAGCCA,-0.19,-0.516,-0.498,-0.362,-0.945,1.6,4.27,5,3.18,4.86
CCGACTGGGGCAAGGTTGCCATAACGCACAGCCA,-0.306,-0.375,-0.461,-0.29,-1.05,0.601,1.87,2.77,0.553,2.2
CCTGCTAGGTCATCGTCAGCTAATCTACAGTATG,3.85,2.89,0.112,1.87,-0.413,3.5,2.06,2.75,0.439,1.47
CCTATTAGTTGACCATAACGGCAACCGAAGCTCG,0.455,0.697,0.909,0.584,0.966,0.199,0.702,0.486,0.219,0.318
